Hit rate of the full screen: of about 5,500 compounds, about 2,000 (36%) were called active. About 18% were inconclusive and are not listed. Some of the results follow. A number with no mark means an inactive call. No stated cut-off is given here; in the data, active means normalized growth mostly below about 0.91 (no sharp cut-off); inconclusive means no clear call, values can overlap the other calls; inactive means mostly above about 0.92.
Experiment: chemical genetic growth profiling, strain panel (AID 1159580);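 further: tested at 20 µM; growth read once vehicle control cultures reached saturation at 30 °C; 1 = growth at the plate median or of vehicle wells; lower values mean less growth of the strain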
Conditions: growth OD

## COP(=S)(OC)Oc1ccc([N+](=O)[O-])cc1
S. cerevisiae deletion strains, locus YJR075W, strain HOC1, hits give low values
  normalized growth: 0.993
S. cerevisiae deletion strains, locus YKL009W, strain mrt4, hits give low values
  normalized growth: 0.962
S. cerevisiae deletion strains, locus YKL068W, hits give low values
  normalized growth: 0.987
S. cerevisiae deletion strains, locus YKL085W, strain MDH1 (second series), hits give low values
  normalized growth: 0.978
S. cerevisiae deletion strains, locus YKL085W, strain MDH1, hits give low values
  normalized growth: 0.978
S. cerevisiae deletion strains, locus YKL160W, strain elf1, hits give low values
  normalized growth: 0.993
S. cerevisiae deletion strains, locus YKL190W, strain CNB1, hits give low values
  normalized growth: 0.975
S. cerevisiae deletion strains, locus YKR001C, strain vps1, hits give low values
  normalized growth: 0.982
S. cerevisiae deletion strains, locus YKR026C, strain gcn3, hits give low values
  normalized growth: 0.995
S. cerevisiae deletion strains, locus YKR091W, strain srl3, hits give low values
  normalized growth: 0.992
S. cerevisiae deletion strains, locus YLL001W, strain dnm1, hits give low values
  normalized growth: 0.995
S. cerevisiae deletion strains, locus YLL026W, hits give low values
  normalized growth: 0.993
S. cerevisiae deletion strains, locus YLL041C, strain sdh2, hits give low values
  normalized growth: 1
S. cerevisiae deletion strains, locus YLR027C, strain aat2, hits give low values
  normalized growth: 0.998
S. cerevisiae deletion strains, locus YLR039C, strain RIC1, hits give low values
  normalized growth: 0.877
S. cerevisiae deletion strains, locus YLR058C, strain SHM2, hits give low values
  normalized growth: 0.975
S. cerevisiae deletion strains, locus YLR102C, strain apc9, hits give low values
  normalized growth: 0.974
S. cerevisiae deletion strains, locus YLR113W, strain HOG1, hits give low values
  normalized growth: 0.916
S. cerevisiae deletion strains, locus YLR221C, strain rsa3, hits give low values
  normalized growth: 0.974
S. cerevisiae deletion strains, locus YLR258W, strain gsy2, hits give low values
  normalized growth: 0.99
S. cerevisiae deletion strains, locus YLR262C, strain YPT6 (second series), hits give low values
  normalized growth: 0.927
S. cerevisiae deletion strains, locus YLR262C, strain YPT6, hits give low values
  normalized growth: 0.915
S. cerevisiae deletion strains, locus YLR268W, strain sec22, hits give low values
  normalized growth: 0.993
S. cerevisiae deletion strains, locus YLR320W, strain mms22, hits give low values
  normalized growth: 0.944
S. cerevisiae deletion strains, locus YLR330W, strain CHS5, hits give low values
  normalized growth: 0.989
S. cerevisiae deletion strains, locus YLR342W, strain FKS1 (second series), hits give low values
  normalized growth: 0.998
S. cerevisiae deletion strains, locus YLR342W, strain FKS1, hits give low values
  normalized growth: 0.981
S. cerevisiae deletion strains, locus YLR357W, strain rsc2, hits give low values
  normalized growth: 1
S. cerevisiae deletion strains, locus YLR370C, strain arc18, hits give low values
  normalized growth: 0.991
S. cerevisiae deletion strains, locus YLR371W, strain rom2, hits give low values
  normalized growth: 0.975
S. cerevisiae deletion strains, locus YLR384C, strain iki3, hits give low values
  normalized growth: 0.971
S. cerevisiae deletion strains, locus YLR418C, strain cdc73, hits give low values
  normalized growth: 0.991
S. cerevisiae deletion strains, locus YML016C, strain PPZ1, hits give low values
  normalized growth: 0.951
S. cerevisiae deletion strains, locus YML032C, strain rad52, hits give low values
  normalized growth: 0.981
S. cerevisiae deletion strains, locus YML120C, strain ndi1, hits give low values
  normalized growth: 1
S. cerevisiae deletion strains, locus YML124C, strain tub3, hits give low values
  normalized growth: 0.99
S. cerevisiae deletion strains, locus YMR058W, strain fet3, hits give low values
  normalized growth: 1
S. cerevisiae deletion strains, locus YMR078C, strain ctf18, hits give low values
  normalized growth: 0.974
S. cerevisiae deletion strains, locus YMR125W, strain sto1, hits give low values
  normalized growth: 0.995
S. cerevisiae deletion strains, locus YMR129W, hits give low values
  normalized growth: 0.991
S. cerevisiae deletion strains, locus YMR205C, strain PFK2, hits give low values
  normalized growth: 0.97
S. cerevisiae deletion strains, locus YMR223W, strain ubp8, hits give low values
  normalized growth: 0.99
S. cerevisiae deletion strains, locus YMR231W, strain pep5, hits give low values
  normalized growth: 0.978
S. cerevisiae deletion strains, locus YMR263W, strain SAP30, hits give low values
  normalized growth: 0.985
S. cerevisiae deletion strains, locus YMR307W, strain GAS1, hits give low values
  normalized growth: 1.03
S. cerevisiae deletion strains, locus YNL067W, strain RPL9B, hits give low values
  normalized growth: 0.984
S. cerevisiae deletion strains, locus YNL071W, strain lat1, hits give low values
  normalized growth: 0.934
S. cerevisiae deletion strains, locus YNL128W, strain TEP1, hits give low values
  normalized growth: 0.96
S. cerevisiae deletion strains, locus YNL153C, strain GIM3, hits give low values
  normalized growth: 0.998
S. cerevisiae deletion strains, locus YNL183C, strain NPR1, hits give low values
  normalized growth: 0.954
S. cerevisiae deletion strains, locus YNL209W, strain ssb2, hits give low values
  normalized growth: 0.993
S. cerevisiae deletion strains, locus YNL233W, strain BNI4, hits give low values
  normalized growth: 0.977
S. cerevisiae deletion strains, locus YNL248C, strain rpa49, hits give low values
  normalized growth: 0.983
S. cerevisiae deletion strains, locus YNL250W, strain rad50, hits give low values
  normalized growth: 0.981
S. cerevisiae deletion strains, locus YNL271C, strain bni1, hits give low values
  normalized growth: 0.98
S. cerevisiae deletion strains, locus YNL298W, strain CLA4, hits give low values
  normalized growth: 0.977
S. cerevisiae deletion strains, locus YNL307C, strain MCK1, hits give low values
  normalized growth: 0.984
S. cerevisiae deletion strains, locus YNL322C, strain KRE1 (second series), hits give low values
  normalized growth: 0.99
S. cerevisiae deletion strains, locus YNL322C, strain KRE1, hits give low values
  normalized growth: 0.986
S. cerevisiae deletion strains, locus YNR049C, strain mso1, hits give low values
  normalized growth: 1.01
S. cerevisiae deletion strains, locus YNR052C, strain pop2, hits give low values
  normalized growth: 0.984
S. cerevisiae deletion strains, locus YOL006C, strain TOP1, hits give low values
  normalized growth: 0.885
S. cerevisiae deletion strains, locus YOL012C, strain htz1
  normalized growth: 1.15
S. cerevisiae deletion strains, locus YOL147C, strain pex11, hits give low values
  normalized growth: 0.994
S. cerevisiae deletion strains, locus YOR001W, strain rrp6, hits give low values
  normalized growth: 1
S. cerevisiae deletion strains, locus YOR061W, strain CKA2, hits give low values
  normalized growth: 0.964
S. cerevisiae deletion strains, locus YOR069W, strain VPS5, hits give low values
  normalized growth: 0.994
S. cerevisiae deletion strains, locus YOR070C, strain gyp1, hits give low values
  normalized growth: 1
S. cerevisiae deletion strains, locus YOR080W, strain dia2, hits give low values
  normalized growth: 0.984
S. cerevisiae deletion strains, locus YOR083W, strain WHI5, hits give low values
  normalized growth: 0.987
S. cerevisiae deletion strains, locus YOR106W, strain vam3, hits give low values
  normalized growth: 0.947
S. cerevisiae deletion strains, locus YOR136W, strain idh2, hits give low values
  normalized growth: 0.997
S. cerevisiae deletion strains, locus YOR144C, strain elg1, hits give low values
  normalized growth: 0.987
S. cerevisiae deletion strains, locus YOR184W, strain ser1, hits give low values
  normalized growth: 0.984
S. cerevisiae deletion strains, locus YOR231W, strain MKK1, hits give low values
  normalized growth: 1
S. cerevisiae deletion strains, locus YOR265W, strain rbl2, hits give low values
  normalized growth: 1.01
S. cerevisiae deletion strains, locus YOR270C, strain vph1, hits give low values
  normalized growth: 0.658 (active)
S. cerevisiae deletion strains, locus YOR290C, strain snf2, hits give low values
  normalized growth: 0.997
S. cerevisiae deletion strains, locus YOR316C, strain cot1, hits give low values
  normalized growth: 0.967
S. cerevisiae deletion strains, locus YPL051W, strain arl3, hits give low values
  normalized growth: 1.01
S. cerevisiae deletion strains, locus YPL055C, strain LGE1, hits give low values
  normalized growth: 0.964
S. cerevisiae deletion strains, locus YPL078C, strain atp4, hits give low values
  normalized growth: 0.999
S. cerevisiae deletion strains, locus YPL106C, strain sse1, hits give low values
  normalized growth: 0.984
S. cerevisiae deletion strains, locus YPL240C, strain hsp82, hits give low values
  normalized growth: 0.999
S. cerevisiae deletion strains, locus YPL241C, strain CIN2, hits give low values
  normalized growth: 0.985
S. cerevisiae deletion strains, locus YPL256C, strain CLN2, hits give low values
  normalized growth: 1.01
S. cerevisiae deletion strains, locus YPR119W, strain clb2, hits give low values
  normalized growth: 0.983
S. cerevisiae deletion strains, locus YPR141C, strain kar3, hits give low values
  normalized growth: 0.951
S. cerevisiae deletion strains, locus YPR163C, strain tif3, hits give low values
  normalized growth: 0.99
S. cerevisiae deletion strains, locus YPR167C, strain met16, hits give low values
  normalized growth: 0.984
S. cerevisiae deletion strains, strain wtn01, hits give low values
  normalized growth: 0.977
S. cerevisiae strains, strain wild type, hits give low values
  normalized growth: 0.985

Source: PubChem BioAssay AID1159580 (chemical genetic matrix, 2015)
